# Experimental data from PubChem BioAssay (NCI).
# Compounds without any hit were thinned out: in the full panel of roughly 83,000, 20% have a hit.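 Note: values are percent growth. 100 is the growth of untreated cells, values between 100 and 0 indicate rising inhibition; between -100 and 0 indicates cell death.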 A number with no mark means an inactive call. The source made the active and inactive calls. The calls were made as follows: active = growth percent below 10; inactive = the rest.
# Experiments:
# Experiment in all cases: NCI-60 one-dose screen, 48 h (100 = growth as untreated, 0 = no growth, -100 = all killed)
# Conditions in all cases: 10 µM unless noted
# [1] = test system: RPMI-8226 leukemia
# [2] = test system: OVCAR-8 ovarian
# [3] = test system: OVCAR-5 ovarian
# [4] = test system: OVCAR-4 ovarian
# [5] = test system: SK-OV-3 ovarian
# [6] = test system: IGROV1 ovarian
# [7] = test system: OVCAR-3 ovarian
# [8] = test system: HS 578T breast
# [9] = test system: NCI/ADR-RES ovarian
# [10] = test system: T-47D breast
# [11] = test system: BT-549 breast
# [12] = test system: MDA-MB-435 melanoma
# [13] = test system: SW-620 colon
# [14] = test system: MCF7 breast
# [15] = test system: HCT-116 colon
# [16] = test system: HCC-2998 colon
# [17] = test system: KM12 colon
Compound,growth [1],growth [2],growth [3],growth [4],growth [5],growth [6],growth [7],growth [8],growth [9],growth [10],growth [11],growth [12],growth [13],growth [14],growth [15],growth [16],growth [17]
C=C(C)[C@@H]1CC[C@]2(C(=O)OCCOCCOCC[P+](c3ccccc3)(c3ccccc3)c3ccccc3)CC[C@]3(C)[C@H](CC[C@@H]4[C@@]5(C)CC[C@H](C)C(C)(C)[C@@H]5CC[C@]43C)[C@@H]12,-59.3% (active),-81.3% (active),-72.2% (active),-85.6% (active),-96.9% (active),-70.5% (active),-91.7% (active),-39.2% (active),-59.8% (active),-68.5% (active),-93% (active),-93.7% (active),-83.5% (active),-77% (active),-88.4% (active),-85.5% (active),-81.3% (active)
COc1ccc(-c2cn(-c3ccc(Cl)cc3)c(=S)[nH]2)cc1OC,12.9%,53%,64.1%,86.8%,79.3%,49.4%,88.4%,100%,37%,68.1%,78.6%,86.1%,114%,72.2%,32.2%,79.2%,70.2%
COC(=O)/C=C1\SC(=Nc2ccc(F)cc2)N(CCc2c[nH]c3ccccc23)C1=O,93.8%,87.5%,110%,106%,102%,98.5%,104%,108%,95.8%,91.3%,88.4%,114%,106%,74.9%,87.8%,102%,100%
O=C1C(=O)c2c(nc3ccc(C(F)(F)F)cn23)-c2ccccc21,-26.6% (active),-96% (active),-78% (active),-95.9% (active),-99.6% (active),-58.9% (active),-63% (active),-15.3% (active),-14.1% (active),-50.6% (active),-85.2% (active),-84.4% (active),-60.4% (active),-55.5% (active),-74.9% (active),-90.4% (active),-61.7% (active)
NC[C@@H]1CCN(c2cc3c(cc2F)c(=O)n(N)c(=O)n3Cc2ccc(-c3ccccc3)cc2)C1,65.2%,96.3%,111%,97.4%,84.6%,91.9%,96.4%,82.9%,95.5%,89%,69.3%,76.6%,84.2%,79.4%,65.3%,96%,96.9%
Nc1cc(N)nc(SCC(=O)O)n1,102%,100%,107%,106%,105%,106%,111%,99.6%,104%,105%,109%,109%,104%,105%,99.1%,101%,104%
COC(=O)/C=C/c1cc(OC(C)=O)c2c(c1)C(C(=O)OC)C(c1ccc(OC(C)=O)c(OC(C)=O)c1)O2 (centres undefined),11.1%,-12.5% (active),50.5%,49.5%,18.8%,20.1%,3.01% (active),41.1%,6.1% (active),49.3%,-4.09% (active),-26.1% (active),20.5%,10%,9.77% (active),25.5%,16.5%
COc1ccc(-n2cc(COc3ccc4c5ccnc(C)c5n(CC(C)C)c4c3)nn2)cc1,27.5%,37.6%,91.3%,65.9%,56.7%,79%,66.2%,49.7%,53.9%,39.2%,66%,87.3%,78.9%,54.3%,50.5%,85.1%,80.2%
CCCCn1c(=O)c(/C=C/C(=O)/C=C/c2cc3ccccc3n(CCCC)c2=O)cc2ccccc21,-32.1% (active),-0.92% (active),25.9%,28.5%,15.6%,1.5% (active),-15.7% (active),30%,22.8%,20.8%,-54.5% (active),-65.2% (active),-2.85% (active),-0.486% (active),-90.3% (active),-92.6% (active),-75.8% (active)
COc1cc(N=Nc2cc(S(=O)(=O)O)cc3cc(S(=O)(=O)O)cc(O)c23)c(C)cc1N=Nc1c(S(=O)(=O)O)cc2cc(Nc3ccccc3)ccc2c1O,103%,106%,111%,97.8%,102%,96.6%,97.2%,108%,110%,93.4%,103%,109%,108%,103%,98.4%,105%,102%
COc1cccc(C(=O)OCCn2nc3c4c(cccc42)C(=O)c2ccccc2-3)c1O,30%,56.7%,69.3%,59.8%,120%,44.9%,3.88% (active),20.1%,22.5%,40.8%,52.8%,6.92% (active),20.9%,18.4%,29.6%,80.3%,29%
O=C1CC23OC4ON=C(Br)C4C2C(O)c2ccccc2N13 (centres undefined),100%,104%,114%,120%,93.5%,88.8%,96.3%,98.4%,94.5%,100%,105%,111%,101%,88.5%,94.5%,103%,100%
c1cc(CNC23CC4CC(CC(C4)C2)C3)cc(C[N+](Cc2cccc(CNC34CC5CC(CC(C5)C3)C4)c2)(Cc2cccc(CNC34CC5CC(CC(C5)C3)C4)c2)Cc2cccc(CNC34CC5CC(CC(C5)C3)C4)c2)c1 (centres undefined),-11.6% [42 µM] (active),7.24% [42 µM] (active),7.78% [42 µM] (active),29.5% [42 µM],61.9% [42 µM],10.9% [42 µM],-26.9% [42 µM] (active),58.2% [42 µM],21.5% [42 µM],24% [42 µM],24.5% [42 µM],11.3% [42 µM],20.6% [42 µM],2.14% [42 µM] (active),-3.55% [42 µM] (active),34.3% [42 µM],25.8% [42 µM]
O=c1[nH]c2ccccc2cc1-c1nc2ccncc2[nH]1,-0.575% (active),88.7%,112%,85.5%,90.5%,84.2%,90.9%,76.1%,108%,77.8%,91.3%,82.8%,88.4%,57.2%,63.2%,93.3%,22.8%
COc1ccc2nc3nc4ccc[nH]c4cc3c2c1,82.9%,96.6%,115%,92.2%,89%,69.6%,91.8%,92.5%,96.1%,38.3%,84.1%,101%,95.7%,5.69% (active),104%,101%,52.1%
COc1ccc(-c2nc(C#N)c(NCC(c3ccco3)N3CCCC3)o2)cc1 (centres undefined),24.2%,45.1%,69%,52.6%,30.4%,56.5%,22%,39.4%,10.2%,51.6%,66.7%,-23.5% (active),27.3%,19.6%,27%,67%,33.8%
Cc1c(Br)cccc1NC(=O)c1sc2nc3c(cc2c1N)CN(Cc1ccccc1)CC3,4.4% (active),14.1%,36.7%,28.1%,22.8%,39.3%,-7.95% (active),11.3%,24.2%,43%,29.3%,-42.9% (active),18.4%,14.9%,16.8%,41.1%,23.5%
